For 36 compounds, cell number and H1.0 immunofluorescence intensity results are on record in the supplement of paper PMC7156485.

± gives the standard deviation of the averaged measurements.

Conditions in all cases: concentration: 10 µM; 24 h
Assay [1] deals with HCC1569. Description: cell number relative to DMSO (% of DMSO); higher = more cells (less growth inhibition / toxicity). The procedure, abridged:
(§1)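 HCC1569 and TDF cells were seeded at 800 per well in 384-well plates in RPMI with 10% FBS and treated with compounds at 10 µM for 24 h at 37 °C, in triplicate. After fixation in 3.7% formaldehyde, cells were stained with a rabbit anti-H1.0 antibody, an AlexaFluor 647 secondary and DAPI, and six fields per well were imaged at ×10. H1.0 nuclear intensity or cell number is given as percent of the plate control, using the median of replicates, with HCC1569 values smoothed for positional effects.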

For assay [2], the system named is TDF. Described as above. The procedure, abridged:
as §1

The test system of assay [3] is TDF. Description: H1.0 immunofluorescence intensity relative to DMSO (% of DMSO); higher = stronger H1.0 induction, active = 120 or more. The procedure, abridged: as §1
Assay [4] relates to HCC1569. Description: H1.0 immunofluorescence intensity relative to DMSO (% of DMSO); higher = stronger H1.0 induction, active = 140 or more. The essentials: as §1
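For H1.0 immunofluorescence intensity relative to DMSO in this document: TDF is a line of transformed human dermal fibroblasts of mesenchymal origin.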
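For cell number relative to DMSO in this document: TDF denotes transformed human dermal fibroblasts of mesenchymal origin.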

For `CCCCCCCCCCCCCCC(C(=O)O)=C(C)C(=O)O` [Chaetomellic acid A], the cell number turned out to be 102 with HCC1569 [1] and 93.6 in the assay with TDF [2]. The H1.0 immunofluorescence intensity in the assay with TDF [3] was 104 (inactive); with HCC1569 [4], 100 (inactive).
The matching figures for `O=C1CSc2ccccc2N1Cc1cccc(C(F)(F)F)c1` [4-[3-(trifluoromethyl)benzyl]-2H-1,4-benzothiazin-3(4H)-one]: 102, 106, 96.3 (inactive) and 105 (inactive).
Regarding `COc1cc2c(cc1OC)CC(=O)N(CCCN(C)C[C@H]1Cc3cc(OC)c(OC)cc31)CC2.Cl`, the cell number in the assay with HCC1569 [1] was determined as 100; in the assay on TDF [2], 102. In addition, the H1.0 immunofluorescence intensity with TDF [3] is 92.6 (inactive); in the assay on HCC1569 [4], 97.3 (inactive).
The like results for `Cl.NCCNC(=O)c1ccc(Cl)cc1` [Ro 16-6491 hydrochloride] were, in that order, 100, 102, 94.8 (inactive) and 107 (inactive).
The like results for `CC1(C)C2CCC1(C(=O)O)C(=O)C2` (centres undefined) [Ketopinic acid] were, in that order, 103, 102, 99.7 (inactive) and 88.3 (inactive).
The matching figures for `O=C(Nc1ccc(Cl)cc1)c1ccccc1NCc1ccncc1` [VEGF Receptor Tyrosine Kinase Inhibitor II]: 106, 96.3, 96.5 (inactive) and 98.1 (inactive).
For the compound `CC(C)(Oc1ccc(CCNC(=O)c2ccc(Cl)cc2)cc1)C(=O)O` [Bezafibrate], the cell number in the assay on HCC1569 [1] was 98.4; with TDF [2], 105. Also, the H1.0 immunofluorescence intensity was 97.9 (inactive) in the assay on TDF [3] and 105 (inactive) in the assay on HCC1569 [4].
Turning to `O=C1Cc2c([nH]c3ccc(Br)cc23)-c2ccccc2N1` [Kenpaulone], the cell number in the assay with HCC1569 [1] was determined as 73.4; with TDF [2], 97.7. Besides, the H1.0 immunofluorescence intensity in the assay on TDF [3] was 89.8 (inactive); with HCC1569 [4], 83.4 (inactive).
The like results for `O=C(CCNNC(=O)c1ccncc1)NCc1ccccc1` [Nialamide] were, in that order, 102.5 ± 0.38, 103 ± 2.9, 92.2 (inactive) and 100 (inactive).
The like results for `Nc1ccc2ncnc(NCCc3ccc(Oc4ccccc4)cc3)c2c1` [NF-kB Activation Inhibitor] were, in that order, 66.3, 70.7, 106 (inactive) and 164 (active).
With `CCCCCCCCCC(=O)O` [Decanoic acid], the figures for the cell number in the assay with HCC1569 [1] and in the assay on TDF [2] were 105 and 95.3, respectively. The H1.0 immunofluorescence intensity in the assay on TDF [3] was 100 (inactive); with HCC1569 [4], 103 (inactive).
The like results for `CCCCC(=O)N(Cc1ccc(-c2ccccc2-c2nn[nH]n2)cc1)[C@H](C(=O)O)C(C)C` were, in that order, 98.8, 112, 93.7 (inactive) and 100 (inactive).
The matching figures for `CCN(CC)CCCCCCCCOC(=O)c1cc(OC)c(OC)c(OC)c1.Cl` [TMB-8 hydrochloride]: 105, 105, 99.8 (inactive) and 84.2 (inactive).
Consider `COc1ccccc1NC(=O)Nc1nc(-c2cccnc2)nc2ccccc12`, for which the cell number came out at 97.6 in the assay with HCC1569 [1] and 102 with TDF [2]. Besides, the H1.0 immunofluorescence intensity in the assay with TDF [3] is 95.1 (inactive); in the assay with HCC1569 [4], 104 (inactive).
In the case of `CN(C)CCCOc1nn(Cc2ccccc2)c2ccccc12` [Benzydamine], the cell number in the assay with HCC1569 [1] came to 100; with TDF [2], 83.7. The H1.0 immunofluorescence intensity is 104 (inactive) in the assay on TDF [3] and 103 (inactive) with HCC1569 [4].
The like results for `CC(Cc1ccccc1)(NC(=O)CN)c1ccccc1.Cl` (centres undefined) were, in that order, 97.7, 107, 103 (inactive) and 91.3 (inactive).
The matching figures for `OCCN1CCN(CCCN2c3ccccc3Sc3ccc(Cl)cc32)CC1` [Perphenazine]: 88, 90.8, 116 (inactive) and 140 (inactive).
On to `Nc1ncnc2n[nH]c(Nc3ccc(F)cc3)c12` [MNK1 Inhibitor], for which the cell number amounted to 91.2 with HCC1569 [1] and 110 in the assay with TDF [2]. Moreover, the H1.0 immunofluorescence intensity with TDF [3] was 88.8 (inactive); in the assay on HCC1569 [4] it was 140 (inactive).
As for `Cl.Oc1ccc(C2CNCCc3c2cc(O)c(O)c3Cl)cc1` (centres undefined) [Fenoldopam.HCl], the cell number was determined as 97.6 in the assay on HCC1569 [1] and 97.8 with TDF [2]. Also, the H1.0 immunofluorescence intensity was 97 (inactive) with TDF [3] and 121 (inactive) in the assay on HCC1569 [4].
Take `NC(=S)NN=Cc1ncccc1N` [3-amino-2-pyridinecarbaldehyde thiosemicarbazone]: the cell number was 77.2 in the assay with HCC1569 [1] and 41.7 with TDF [2]. Moreover, the figures for the H1.0 immunofluorescence intensity in the assay with TDF [3] and with HCC1569 [4] were 113 (inactive) and 99.1 (inactive), respectively.
The like results for `COC(=O)C1=C(C)NC(C)=C(C(=O)OCCN(C)Cc2ccccc2)C1c1cccc([N+](=O)[O-])c1.Cl` (centres undefined) [Nicardipine.HCl] were, in that order, 96.8, 100, 98.7 (inactive) and 107 (inactive).
The like results for `O=C(CCCN1CCC(O)(c2cccc(C(F)(F)F)c2)CC1)c1ccc(F)cc1` [Trifluperidol] were, in that order, 100, 95.7, 97.3 (inactive) and 102 (inactive).
The matching figures for `CNC1C(O)C(NC)C2OC3(O)C(=O)CC(C)OC3OC2C1O.Cl.Cl` (centres undefined) [Spectinomycin.2HCl]: 98.8, 106, 94.4 (inactive) and 100 (inactive).
Consider `Nc1nc(=O)n(C2CSC(CO)O2)cc1F` (centres undefined) [Emtricitabine], for which the cell number in the assay on HCC1569 [1] was found to be 105; in the assay with TDF [2], 99.4. Besides, the H1.0 immunofluorescence intensity in the assay on TDF [3] is 96.1 (inactive); in the assay with HCC1569 [4], 105 (inactive).
As to `O=C(O)c1cc(N(Cc2ccccc2O)Cc2cc(O)ccc2O)ccc1O` [Lavendustin A], the figures for the cell number in the assay with HCC1569 [1] and in the assay with TDF [2] were 105 and 89.4, respectively. Also, the H1.0 immunofluorescence intensity in the assay on TDF [3] was 108 (inactive); in the assay with HCC1569 [4], 97.9 (inactive).
The like results for `CC(=O)OC(C)C[N+](C)(C)C.[Cl-]` (stereo not drawn) [Acetyl-beta-methylcholine chloride] were, in that order, 110, 94.7, 96.2 (inactive) and 88.4 (inactive).
The like results for `CCN(CC)CCNC(=O)c1ccc(N)cc1.Cl` [Procainamide hydrochloride] were, in that order, 98.7, 110, 88.6 (inactive) and 99.1 (inactive).
On to `CCCCn1c(=O)c2c(ncn2CC(C)=O)n(CCCC)c1=O` [Denbufylline], for which the values for the cell number in the assay with HCC1569 [1] and with TDF [2] were 103 and 112, respectively. Also, the H1.0 immunofluorescence intensity was 87.3 (inactive) in the assay with TDF [3] and 106 (inactive) with HCC1569 [4].
Consider `O=C(O)CCCC=CCC1C(O)CC(F)C1C=CC(O)C1Cc2ccccc2C1` (centres undefined), for which the cell number in the assay on HCC1569 [1] and in the assay on TDF [2] was 103 in each case. For the same compound, the H1.0 immunofluorescence intensity is 91.9 (inactive) in the assay on TDF [3] and 97.3 (inactive) with HCC1569 [4].
As for `Oc1ccc(C=Cc2cc(O)cc(O)c2)cc1` [Resveratrol], the cell number with HCC1569 [1] came to 79.2 ± 6.3; in the assay with TDF [2], 79.5 ± 4. Further, the H1.0 immunofluorescence intensity is 99.5 (inactive) in the assay with TDF [3] and 113 (inactive) with HCC1569 [4].
The matching figures for `CN(CCOc1ccc(CC(Nc2ccccc2C(=O)c2ccccc2)C(=O)O)cc1)c1ccccn1` (centres undefined): 102, 104, 92.6 (inactive) and 88.2 (inactive).
For the compound `Cc1cnc(Nc2ccc(OCCN3CCCC3)cc2)nc1Nc1cccc(S(=O)(=O)NC(C)(C)C)c1`, the cell number in the assay with HCC1569 [1] worked out at 67.1; in the assay with TDF [2], 43.3. For the same compound, the results for the H1.0 immunofluorescence intensity in the assay with TDF [3] and in the assay on HCC1569 [4] were 116 (inactive) and 189 (active), respectively.
`CCCCCCCCCCCC=CCCCCC(=O)O` [6(E)-Octadecenoic acid]: the cell number in the assay on HCC1569 [1] was 100; in the assay with TDF [2], 101. Moreover, the H1.0 immunofluorescence intensity is 102 (inactive) with TDF [3] and 89.5 (inactive) with HCC1569 [4].
In the case of `CCCCCC(O)C=CC=CC=CC(O)CC=CCCCC(=O)O` [8(S),15(S)-DIHETE all trans], the cell number in the assay with HCC1569 [1] was 103; in the assay with TDF [2], 96.5. Further, the figures for the H1.0 immunofluorescence intensity in the assay with TDF [3] and in the assay on HCC1569 [4] were 92.4 (inactive) and 101 (inactive), respectively.
Regarding `CCCCCCCCCCCCCCCCCCOP(=O)([O-])OC1CC[N+](C)(C)CC1` [1,1-dimethylpiperidinium-4-yl octadecyl phosphate], the cell number came out at 103 in the assay with HCC1569 [1] and 96.6 in the assay with TDF [2]. The results for the H1.0 immunofluorescence intensity in the assay on TDF [3] and in the assay on HCC1569 [4] were 98.2 (inactive) and 103 (inactive), respectively.
Turning to `CCN1C(=CC(C)=O)Sc2ccc(OC)cc21` [Cdc2-Like Kinase Inhibitor, TG003], the cell number in the assay on HCC1569 [1] came to 97.3; in the assay on TDF [2], 112. Further, the results for the H1.0 immunofluorescence intensity in the assay on TDF [3] and in the assay with HCC1569 [4] were 89.5 (inactive) and 119 (inactive), respectively.
